Smad3 inh – Smad3/FoxH1 peptide binding inhibitors, primary screen, biochemical, TR-FRET | actives 0.29% (n = 88,000) | Mothers against decapentaplegic homolog 3 (Homo sapiens), P84022 | TR-FRET Smad3/Dy647-FoxH1 peptide binding, europium anti-His | inhibition, % at 25 µM | AID 630, 2007;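 active = compounds that reduce the energy-transfer binding signal between the protein and its labelled peptide by more than half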;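 also: 0% = Smad3 plus labelled peptide maximal FRET and 100% = peptide-only background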
EphB4 ephrin blk – EphB4-ephrin-B2 interaction antagonists, primary screen, biochemical, TNYL-RAW peptide probe, fluorescence polarization; actives 0.15% (n = 97,000); EphB4 LBD / TNYL-RAW-Alexa532 peptide; AID 720, 2007; inhibition, % at 7 µM; Ephrin type-B receptor 4 (Homo sapiens), P54760;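 active = inhibition above the screen-wide mean inhibition plus 3 SD, cut at about 15% in these data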;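 also: 0% = DMSO wells and 100% = excess unlabeled TNYL-RAW peptide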
PLK1 kinase inh – human PLK1 kinase inhibitors, primary screen, biochemical, TR-FRET; Serine/threonine-protein kinase PLK1 (Homo sapiens), P53350; recombinant PLK1 kinase, TR-FRET peptide phosphorylation; inhibition, % at 10 µM; actives 0.53% (n = 97,000);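 active = inhibition of 50% or more in the single-concentration screen; inactive = inhibition below 50%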;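 also: 0% = DMSO max control and 100% = H-89 dihydrochloride min control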
FAK blocker – FAK kinase inhibitors, primary screen, biochemical. inhibition, %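 (tested at 7 µM)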. biochemical FAK kinase activity assay. actives 0.84% (n = 97,000). Focal adhesion kinase 1 (Homo sapiens), Q05397; in the data active = inhibition above about 19%;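 also: 0% = DMSO and 100% = reference compound high control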
Target sequence (Q05397 whole entry, looked up): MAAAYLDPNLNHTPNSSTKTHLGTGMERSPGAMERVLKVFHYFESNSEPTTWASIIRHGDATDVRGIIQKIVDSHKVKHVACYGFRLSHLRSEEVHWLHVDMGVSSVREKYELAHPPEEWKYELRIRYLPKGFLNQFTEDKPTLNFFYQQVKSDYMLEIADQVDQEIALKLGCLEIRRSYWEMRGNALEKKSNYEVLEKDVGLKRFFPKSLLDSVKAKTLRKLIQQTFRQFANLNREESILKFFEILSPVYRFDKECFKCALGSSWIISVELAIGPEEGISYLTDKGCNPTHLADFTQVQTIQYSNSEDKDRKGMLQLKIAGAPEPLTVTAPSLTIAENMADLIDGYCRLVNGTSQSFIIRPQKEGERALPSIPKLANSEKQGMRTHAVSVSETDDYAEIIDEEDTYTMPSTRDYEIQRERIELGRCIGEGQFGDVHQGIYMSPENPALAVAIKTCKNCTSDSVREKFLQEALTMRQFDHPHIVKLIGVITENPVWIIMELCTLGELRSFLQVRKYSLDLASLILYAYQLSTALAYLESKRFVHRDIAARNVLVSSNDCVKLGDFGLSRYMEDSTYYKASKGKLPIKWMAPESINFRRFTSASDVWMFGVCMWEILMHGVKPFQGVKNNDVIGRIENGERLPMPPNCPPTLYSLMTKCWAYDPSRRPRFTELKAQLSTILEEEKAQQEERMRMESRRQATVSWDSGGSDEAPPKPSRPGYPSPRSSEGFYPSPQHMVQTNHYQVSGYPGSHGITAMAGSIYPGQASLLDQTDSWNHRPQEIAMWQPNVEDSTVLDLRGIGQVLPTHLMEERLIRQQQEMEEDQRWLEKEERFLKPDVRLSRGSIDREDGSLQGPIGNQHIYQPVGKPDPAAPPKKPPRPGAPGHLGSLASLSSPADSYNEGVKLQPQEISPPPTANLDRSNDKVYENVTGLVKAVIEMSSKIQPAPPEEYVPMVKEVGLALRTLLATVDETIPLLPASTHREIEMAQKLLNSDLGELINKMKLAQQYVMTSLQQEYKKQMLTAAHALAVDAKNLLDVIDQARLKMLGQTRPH
Plk1 PBD FP – Plk1 polo box domain binding inhibitors, primary screen, biochemical, fluorescence polarization. Plk1 PBD phosphopeptide binding. actives 0.13% (n = 97,000). Serine/threonine-protein kinase PLK1 (Homo sapiens), P53350. inhibition, %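 (tested at about 20 µM)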; in the data active = inhibition above about 34%, passing the limit was not always enough
PLK1 confirm – PLK1 kinase activity inhibitors, confirmation, biochemical, TR-FRET, duplicate runs; shares compounds with PLK1 kinase inh; recombinant PLK1 kinase, TR-FRET peptide phosphorylation; inhibition, % at 10 µM; actives 20% (n = 210); AID 744, 2007;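 active = inhibition at or above 50% in each of two repeat confirmation tests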;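 also: 0% = DMSO max control and 100% = H-89 kinase-blocked min control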
Plk1 interf – compound interference with Plk1 assay readout, artefact control for Plk1 kinase inhibitor project, biochemical, TR-FRET, compound added post-reaction. shares compounds with PLK1 kinase inh. inhibition (interference), % at 10 µM. 210 tested, under 10 active. AID 756, 2007;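 active = both duplicate runs show 50% or greater inhibition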;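 also: 0% = DMSO max control and 100% = H-89 min control inhibited reaction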
The depositor's hits bear a star; · = no result given. This is a sample that favours compounds with a hit; in the whole collection about 1.5% have one here.

SMILES	Smad3 inh	EphB4 ephrin blk	PLK1 kinase inh	FAK blocker	Plk1 PBD FP	PLK1 confirm	Plk1 interf
CCC(C(=O)Nc1cc(C)nn1-c1nc(C)cc(C)n1)c1ccccc1 (centres undefined)	-8	-3	19	-1	2	·	·
Cn1nnnc1SCC(=O)Nc1ccc(N2CCOCC2)cc1	7	4	75*	0	-13	-3	-54
Cc1nc2ccc(NC(=O)C3CCN(S(=O)(=O)c4cccs4)CC3)cc2s1	4	4	53*	3	14	·	·
O=C(Nc1nccs1)c1cc2sccc2n1Cc1ccc(Cl)cc1	·	-5	-8	-23	6	·	·
CN(C)Cc1c[nH]c2nc[nH]c(=O)c12	68*	·	·	·	·	·	·
O=c1c2c([nH]c3ccc(Br)cc13)CCCC2	-4	·	·	·	·	·	·
CC(=O)C1=C(C)Nc2ncnn2C1c1cccc(OCc2ccccc2)c1 (centres undefined)	12	-5	51*	-3	-8	·	·
Cc1ccc(-c2nc(C3CCCN(S(=O)(=O)c4ccc(C(C)(C)C)cc4)C3)no2)cc1 (centres undefined)	·	-4	-13	-2	10	·	·
O=c1[nH]cnc2cc(-c3ccccc3)sc12	·	-3	80*	16	5	73*	-54
COc1ccc(-c2c3c(nc4sc(C(=O)Nc5cc(C)on5)c(N)c24)CCC3)cc1	-2	3	-11	0	-5	·	·
COC(=O)CSc1nc2cc(OC)ccc2cc1C#N	14	-11	87*	2	-5	-8	-53
O=C1c2ccccc2C(=O)c2c(Nc3ccc4c5c(cccc35)C(=O)c3ccccc3-4)cccc21	83*	·	·	·	·	·	·
CC1(C)CC2(CCO1)OC(=O)CC2C(=O)NCCc1ccccc1 (centres undefined)	3	-3	-10	0	-27	·	·
c1nc(N2CCOCC2)c2[nH]cnc2n1	11	0	63*	7	1	·	·
CC(C)(C)Nc1cccccc1=O	1	6	0	3	-17	·	·
CCSC1=C(C#N)C(c2cccc(Br)c2)CC(=O)N1 (centres undefined)	4	-6	-10	-1	-17	·	·
O=C(Cc1cccs1)Nc1nnc(CCc2ccccc2)s1	-11	-1	-4	1	-20	·	·
COc1ccc(C(=O)c2oc3nc(C)cc(C)c3c2N)cc1	-1	-1	-21	2	-9	·	·
CSC(=[SH+])[N-]N=C(c1ccccn1)c1ccccn1.[Cu][Br]	8	·	·	·	·	·	·
COc1cc2c(cc1OC)C1=C(C#N)CCC(=O)N1CC2	·	9	-12	3	0	·	·
COCCn1c(SCC(=O)Nc2cc(C)on2)nnc1-c1c[nH]c2ccccc12	8	-3	71*	-3	-2	0	-51
CC1=C(C(=O)OCc2ccccc2)C(c2cccnc2)n2ncnc2N1 (centres undefined)	4	-2	36	-5	-15	·	·
CCN1CCN(c2ncnc3c2sc(=S)n3-c2ccccc2)CC1	2	·	·	·	·	·	·
Cc1cc(N)ccc1-n1c(C)ccc1C	15	·	·	·	·	·	·
C[C@]12CC[C@@H]3c4ccc(OC(=O)c5ccccc5)cc4CC[C@H]3[C@@H]1CC[C@@H]2O	0	·	·	·	·	·	·
SMILES	Smad3 inh	EphB4 ephrin blk	PLK1 kinase inh	FAK blocker	Plk1 PBD FP	PLK1 confirm	Plk1 interf
Cc1cccc(Nc2ncnc3nc[nH]c23)c1	·	7	76*	15	9	81*	-48
CCC(=O)Nc1ccc2nc(SCC(=O)N3CCCC3)sc2c1	6	5	-12	4	-24	·	·
CC1CCN(CC(O)COc2ccc(F)cc2)CC1 (centres undefined)	9	6	75*	1	0	-8	-58
Cc1ccc(N(C)C(=O)N2CCN(S(=O)(=O)c3ccc(C)cc3)CC2)cc1	5	1	72*	3	2	3	-50
COc1ccc(S(=O)(=O)Cc2ccc(C(=O)N3CCN(c4cccc(C)c4)C(C)C3)o2)cc1 (centres undefined)	1	2	73*	2	-6	-3	-51
COc1cc(C2C(C(=O)OC(C)C)=C(C)Nc3ncnn32)cc(OC)c1OC (centres undefined)	-5	-9	81*	-1	-9	-4	-49
Cc1cccc(N=Nc2c(N)n[nH]c2-c2ccc(Cl)cc2)c1	·	2	71*	-7	-3	59*	-49
O=S(=O)(c1ccc2c(c1)oc1ccccc12)N1CCOCC1	-20	3	-5	0	-24	·	·
COC(=O)c1ccccc1NC(=O)CSc1nc(N)cc(N)n1	2	-1	71*	-12	42	-5	-44
CCc1nc2n[nH]c(N)c2c2c1CSC(C)(C)C2	·	2	77*	2	16	72*	-53
Cc1ccccc1C(=O)Nc1ccccn1	0	0	-7	-2	-3	·	·
COC(=O)C1C2C=CC3(CN(c4cccc(Cl)c4)C(=O)C13)O2 (centres undefined)	-12	5	74*	-4	-34	-2	-50
C=CCSc1nc(-c2ccccc2)c2cc(Cl)ccc2n1	·	-1	78*	3	13	-9	-51
CCOC(=O)c1[nH]c(C)c(C(=O)NCCN2CCOCC2)c1C	4	4	74*	-3	-21	-10	-52
COc1ccc(S(=O)(=O)N(C)CC(=O)Nc2ccccc2C(F)(F)F)cc1Cl	11	7	-8	-1	-17	·	·
c1ccc(COc2ccc(Nc3ncnc4nc[nH]c34)cc2)cc1	-2	-6	72*	7	-19	44	-52
Cc1c(Cl)cccc1NC(=O)CC(NCCN1CCOCC1)C(=O)O (centres undefined)	-5	·	·	·	·	·	·
COC(=O)c1[nH]c2ccc(Cl)cc2c1NC(=O)CN1CCC(C(N)=O)CC1	1	4	72*	1	2	-10	-48
COC1CCCCC1NS(=O)(=O)c1ccc(Cl)cc1 (centres undefined)	-9	-6	68*	-2	-5	·	·
Cc1cc(C)c(NC(=O)c2ccc(S(=O)(=O)N3CCOCC3)cc2)c(C)c1	11	-5	72*	-8	-3	-11	-48
COc1cccc(-n2c(SCC(N)=O)nnc2-c2c[nH]c3ccccc23)c1	-14	-7	68*	-2	25	·	·
O=C1C2C3C=CC(C3=C3CCCCC3)C2C(=O)N1c1ccccc1 (centres undefined)	-3	0	-17	-3	-2	·	·

Bioassay records as filed in PubChem BioAssay.
